Molecules are shown by their SMILES. The panel holds about 83,000 compounds, 20% with a hit somewhere; the sample as a whole holds those more often.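 Step 1: grow cells in 96-well plates. Step 2: add test compound at a single concentration. Step 3: incubate 48 h. Step 4: record percent growth.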 Unmarked numbers belong to inactive results. Active and inactive are the calls of the source. Rule for the calls: active = growth percent below 10; inactive = the rest.

This note sets out measurements from PubChem BioAssay (NCI).

Test systems include DU-145 prostate; K-562 leukemia; MALME-3M melanoma; MDA-MB-231 breast; RXF 393 renal; SF-268 CNS; SF-295 CNS; SF-539 CNS; UACC-257 melanoma; M14 melanoma; HCT-15 colon; HT29 colon; SNB-75 CNS; U251 CNS; PC-3 prostate; SK-MEL-5 melanoma; UACC-62 melanoma; LOX IMVI melanoma; SK-MEL-28 melanoma; SNB-19 CNS.
Holding throughout (assay): NCI-60 one-dose screen, 48 h (100 = growth as untreated, 0 = no growth, -100 = all killed)
Common to all, as to details: 10 µM unless noted

For `C/C(=N\O)[C@@H]1CC[C@]2(CO)CC[C@]3(C)[C@H](CC[C@@H]4[C@@]5(C)CCCNC(C)(C)[C@@H]5CC[C@]43C)[C@@H]12`, the growth with DU-145 prostate was 95%; in the experiment on K-562 leukemia, 2.56% (active); in the experiment on MALME-3M melanoma, 95.4%; in the experiment on MDA-MB-231 breast, 90.9%; in the experiment with RXF 393 renal, 80.8%; in the experiment on SF-268 CNS it was 84.7%. Moreover, the growth with SF-295 CNS is 92.5%; with SF-539 CNS, 93.3%; with UACC-257 melanoma, 97.6%; with M14 melanoma, 87%; with HCT-15 colon, 83.6%; in the experiment with HT29 colon, 24.5%. For the same compound, the growth in the experiment with SNB-75 CNS was 68.9%; with U251 CNS it was 61.4%; with PC-3 prostate, 60.6%; in the experiment on SK-MEL-5 melanoma it was 84.1%; in the experiment on UACC-62 melanoma it was 90.5%; in the experiment on LOX IMVI melanoma it was 77.6%. In the experiment with SK-MEL-28 melanoma, the growth was 93.2%.
Regarding `O=C1NC(=O)/C(=C/c2c(-c3ccccc3)nc3sc(COc4ccccc4)nn23)S1`, the growth was 105% in the experiment on DU-145 prostate; 82.6% with K-562 leukemia; 102% in the experiment on MALME-3M melanoma; 73.3% with MDA-MB-231 breast; 112% with RXF 393 renal; 106% in the experiment with SF-268 CNS. For the same compound, the growth in the experiment with SF-295 CNS was 94.3%; in the experiment on SF-539 CNS it was 103%; in the experiment with UACC-257 melanoma, 104%; in the experiment on M14 melanoma, 96.1%; in the experiment on HCT-15 colon it was 97.2%; with HT29 colon it was 117%. For the same compound, the growth with SNB-75 CNS is 108%; with U251 CNS, 96.7%; with PC-3 prostate, 111%; with SK-MEL-5 melanoma it was 97.9%; in the experiment on UACC-62 melanoma it was 90%; in the experiment on LOX IMVI melanoma, 57%. In addition, the growth in the experiment on SK-MEL-28 melanoma was 110%.
With `COc1ccc(/C=C2\CN(C(=O)C(Cl)Cl)C/C(=C\c3ccc(OC)cc3)C2=O)cc1`, the growth is -11.2% (active) with DU-145 prostate; 2.32% (active) in the experiment on K-562 leukemia; -33.9% (active) in the experiment on MALME-3M melanoma; 3.8% (active) with MDA-MB-231 breast; -68.2% (active) in the experiment with RXF 393 renal; 23.6% in the experiment with SF-268 CNS. Moreover, the growth with SF-295 CNS was -25.1% (active); with SF-539 CNS, -40% (active); in the experiment on UACC-257 melanoma, 22.8%; in the experiment with M14 melanoma, -39% (active); with HCT-15 colon, -14.4% (active); with HT29 colon, 5.9% (active). The growth was 21% with SNB-75 CNS; -8.13% (active) in the experiment with PC-3 prostate; -41% (active) in the experiment with SK-MEL-5 melanoma; -66% (active) in the experiment with UACC-62 melanoma; -77.8% (active) in the experiment with LOX IMVI melanoma; -12.5% (active) in the experiment on SK-MEL-28 melanoma.
As for `CCCCNC(=O)Oc1ccc(/C(=C(/C)Cc2ccc(OC)cc2)c2ccc(OCCN3CCCCC3)cc2)cc1`, the growth in the experiment with DU-145 prostate was 92.1%; in the experiment on K-562 leukemia, -14.1% (active); with MALME-3M melanoma, 79.1%; with MDA-MB-231 breast, 87.6%; with RXF 393 renal, 71.5%; with SF-268 CNS, 81.2%. Further, the growth is 86.8% in the experiment on SF-295 CNS; 80.4% in the experiment on SF-539 CNS; 99.2% with UACC-257 melanoma; 31% with M14 melanoma; 32.3% in the experiment with HCT-15 colon; 2.86% (active) in the experiment on HT29 colon. Also, the growth in the experiment with SNB-75 CNS was 64.8%; in the experiment on SNB-19 CNS, 77.1%; with PC-3 prostate, 59%; in the experiment on SK-MEL-5 melanoma, 57%; with UACC-62 melanoma, 67.7%; in the experiment with SK-MEL-28 melanoma, 78.2%.
In the case of `CCN1C(=O)N(CC)C2C1NN=c1s/c(=C\c3ccc(C(F)(F)F)cc3)c(=O)n12` (stereo not given), the growth was 6.72% (active) in the experiment on DU-145 prostate; 7.4% (active) in the experiment with K-562 leukemia; 49.5% in the experiment with MALME-3M melanoma; 9% (active) in the experiment with MDA-MB-231 breast; 24.1% in the experiment with RXF 393 renal; 53.5% with SF-268 CNS. Further, the growth is 14.1% in the experiment with SF-295 CNS; -21.6% (active) with SF-539 CNS; 48.9% with UACC-257 melanoma; 6.9% (active) in the experiment on M14 melanoma; 9.86% (active) in the experiment on HCT-15 colon; 1.55% (active) with HT29 colon. For the same compound, the growth in the experiment with SNB-75 CNS was 15%; in the experiment with U251 CNS it was 6.65% (active); with PC-3 prostate, 22.6%; in the experiment on SK-MEL-5 melanoma, 6.27% (active); in the experiment on UACC-62 melanoma it was 30.9%; in the experiment on LOX IMVI melanoma, 17.4%. In addition, the growth in the experiment on SK-MEL-28 melanoma is 55.8%.
For the compound `COc1cccc(/C=C/C(=O)c2cc3c(N)c(C(=O)Nc4cccc5ccccc45)sc3nc2C)c1`, the growth with DU-145 prostate was 7.62% (active); with K-562 leukemia, 10.4%; with MALME-3M melanoma, 33.5%; in the experiment on MDA-MB-231 breast, -3.88% (active); with RXF 393 renal, -31.6% (active); in the experiment on SF-268 CNS, 15.3%. Besides, the growth with SF-295 CNS was 15.5%; in the experiment on SF-539 CNS, -67.3% (active); with UACC-257 melanoma it was 61.7%; with M14 melanoma, 2.46% (active); in the experiment on HCT-15 colon, -23.1% (active); in the experiment on HT29 colon it was -11.2% (active). Besides, the growth was -16.4% (active) in the experiment on SNB-75 CNS; -11.4% (active) in the experiment on U251 CNS; 27.7% in the experiment with PC-3 prostate; -19.7% (active) in the experiment with SK-MEL-5 melanoma; -18.3% (active) in the experiment with UACC-62 melanoma; -66.8% (active) in the experiment with LOX IMVI melanoma. Besides, the growth in the experiment with SK-MEL-28 melanoma is 39.2%.
As for `O=C(Nc1ccc(Br)cc1)C1=NCCCCN1`, the growth in the experiment with DU-145 prostate was 85.1%; in the experiment on K-562 leukemia it was 50.8%; in the experiment with MALME-3M melanoma, 104%; in the experiment on MDA-MB-231 breast, 92.1%; in the experiment with RXF 393 renal it was 110%; in the experiment with SF-268 CNS, 79.6%. Moreover, the growth in the experiment with SF-295 CNS is 98.2%; with SF-539 CNS, 90.9%; with UACC-257 melanoma it was 100%; in the experiment on M14 melanoma, 81.6%; in the experiment with HCT-15 colon it was 62.2%; in the experiment with HT29 colon, 86%. The growth with SNB-75 CNS is 88.6%; in the experiment on U251 CNS, 91.6%; in the experiment on PC-3 prostate, 74.4%; in the experiment on SK-MEL-5 melanoma, 93.3%; with UACC-62 melanoma it was 58.8%; in the experiment on LOX IMVI melanoma it was 35.5%. Also, the growth in the experiment on SK-MEL-28 melanoma was 114%.
On to `CC(C)(C)n1cc(-c2ccnc(NCCCNS(=O)(=O)c3ccc(C(F)(F)F)cc3)c2)c(-c2cccc(F)c2)n1`, for which the growth was 92.6% in the experiment with DU-145 prostate; 30.9% in the experiment with K-562 leukemia; 105% in the experiment with MALME-3M melanoma; 93.8% with MDA-MB-231 breast; 92.2% in the experiment with RXF 393 renal; 87.2% with SF-268 CNS. For the same compound, the growth is 94.7% with SF-295 CNS; 74.1% in the experiment with SF-539 CNS; 94.4% in the experiment with UACC-257 melanoma; 81.2% in the experiment on M14 melanoma; 37.7% in the experiment with HCT-15 colon; 16.5% in the experiment on HT29 colon. For the same compound, the growth in the experiment on SNB-75 CNS is 66.6%; with U251 CNS it was 67.6%; with PC-3 prostate, 71.9%; in the experiment with SK-MEL-5 melanoma, 78.9%; with UACC-62 melanoma, 89.4%; with LOX IMVI melanoma, 73.6%. Moreover, in the experiment on SK-MEL-28 melanoma, the growth is 96.9%.
